From PubChem BioAssay AID1159580 (chemical genetic matrix, 2015)
Screen size: about 5,500 compounds; about 2,000 (36%) were called active. About 18% were inconclusive and are not listed. No stated cut-off is given here; in the data, active means normalized growth mostly below about 0.91 (no sharp cut-off); inconclusive means no clear call, values can overlap the other calls; inactive means mostly above about 0.92. The list shows a part of the results.

Test: chemical genetic growth profiling, strain panel (AID 1159580);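 further: tested at 20 µM; growth read once vehicle control cultures reached saturation at 30 °C; 1 = growth at the plate median or of vehicle wells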
Details: growth OD

Measured: normalized growth

O=C(CCCN1CC=C(n2c(=O)[nH]c3ccccc32)CC1)c1ccc(F)cc1
inactive: S. cerevisiae deletion strains, locus YJR075W, strain HOC1, stronger effect = lower value 0.98 | S. cerevisiae deletion strains, locus YKL009W, strain mrt4, stronger effect = lower value 0.939 | S. cerevisiae deletion strains, locus YKL068W, stronger effect = lower value 0.989 | S. cerevisiae deletion strains, locus YKL085W, strain MDH1 (second series), stronger effect = lower value 0.994 | S. cerevisiae deletion strains, locus YKL085W, strain MDH1, stronger effect = lower value 0.994 | S. cerevisiae deletion strains, locus YKL160W, strain elf1, stronger effect = lower value 0.977 | S. cerevisiae deletion strains, locus YKL190W, strain CNB1, stronger effect = lower value 0.99 | S. cerevisiae deletion strains, locus YKR001C, strain vps1, stronger effect = lower value 0.981 | S. cerevisiae deletion strains, locus YKR026C, strain gcn3, stronger effect = lower value 0.948 | S. cerevisiae deletion strains, locus YKR091W, strain srl3, stronger effect = lower value 0.967 | S. cerevisiae deletion strains, locus YLL001W, strain dnm1, stronger effect = lower value 0.957 | S. cerevisiae deletion strains, locus YLL026W, stronger effect = lower value 0.968 | S. cerevisiae deletion strains, locus YLL041C, strain sdh2, stronger effect = lower value 0.988 | S. cerevisiae deletion strains, locus YLR027C, strain aat2, stronger effect = lower value 0.979 | S. cerevisiae deletion strains, locus YLR039C, strain RIC1, stronger effect = lower value 0.969 | S. cerevisiae deletion strains, locus YLR058C, strain SHM2, stronger effect = lower value 0.967 | S. cerevisiae deletion strains, locus YLR102C, strain apc9, stronger effect = lower value 0.989 | S. cerevisiae deletion strains, locus YLR113W, strain HOG1, stronger effect = lower value 0.971 | S. cerevisiae deletion strains, locus YLR221C, strain rsa3, stronger effect = lower value 0.976 | S. cerevisiae deletion strains, locus YLR258W, strain gsy2, stronger effect = lower value 0.987 | S. cerevisiae deletion strains, locus YLR262C, strain YPT6 (second series), stronger effect = lower value 0.954 | S. cerevisiae deletion strains, locus YLR262C, strain YPT6, stronger effect = lower value 0.942 | S. cerevisiae deletion strains, locus YLR268W, strain sec22, stronger effect = lower value 1.05 | S. cerevisiae deletion strains, locus YLR320W, strain mms22, stronger effect = lower value 0.986 | S. cerevisiae deletion strains, locus YLR330W, strain CHS5, stronger effect = lower value 0.986 | S. cerevisiae deletion strains, locus YLR342W, strain FKS1 (second series), stronger effect = lower value 0.944 | S. cerevisiae deletion strains, locus YLR342W, strain FKS1, stronger effect = lower value 0.974 | S. cerevisiae deletion strains, locus YLR357W, strain rsc2, stronger effect = lower value 0.951 | S. cerevisiae deletion strains, locus YLR370C, strain arc18, stronger effect = lower value 0.972 | S. cerevisiae deletion strains, locus YLR371W, strain rom2, stronger effect = lower value 0.949 | S. cerevisiae deletion strains, locus YLR384C, strain iki3, stronger effect = lower value 0.961 | S. cerevisiae deletion strains, locus YLR418C, strain cdc73, stronger effect = lower value 0.968 | S. cerevisiae deletion strains, locus YML016C, strain PPZ1, stronger effect = lower value 0.987 | S. cerevisiae deletion strains, locus YML032C, strain rad52, stronger effect = lower value 0.993 | S. cerevisiae deletion strains, locus YML120C, strain ndi1, stronger effect = lower value 1 | S. cerevisiae deletion strains, locus YML124C, strain tub3, stronger effect = lower value 0.975 | S. cerevisiae deletion strains, locus YMR058W, strain fet3, stronger effect = lower value 0.99 | S. cerevisiae deletion strains, locus YMR078C, strain ctf18, stronger effect = lower value 0.979 | S. cerevisiae deletion strains, locus YMR125W, strain sto1, stronger effect = lower value 0.944 | S. cerevisiae deletion strains, locus YMR129W, stronger effect = lower value 0.987 | S. cerevisiae deletion strains, locus YMR205C, strain PFK2, stronger effect = lower value 0.951 | S. cerevisiae deletion strains, locus YMR223W, strain ubp8, stronger effect = lower value 0.955 | S. cerevisiae deletion strains, locus YMR231W, strain pep5, stronger effect = lower value 0.979 | S. cerevisiae deletion strains, locus YMR263W, strain SAP30, stronger effect = lower value 0.987 | S. cerevisiae deletion strains, locus YMR307W, strain GAS1, stronger effect = lower value 0.974 | S. cerevisiae deletion strains, locus YNL067W, strain RPL9B, stronger effect = lower value 0.999 | S. cerevisiae deletion strains, locus YNL071W, strain lat1, stronger effect = lower value 0.982 | S. cerevisiae deletion strains, locus YNL128W, strain TEP1, stronger effect = lower value 0.98 | S. cerevisiae deletion strains, locus YNL153C, strain GIM3, stronger effect = lower value 0.985 | S. cerevisiae deletion strains, locus YNL183C, strain NPR1, stronger effect = lower value 0.925 | S. cerevisiae deletion strains, locus YNL209W, strain ssb2, stronger effect = lower value 0.975 | S. cerevisiae deletion strains, locus YNL233W, strain BNI4, stronger effect = lower value 0.992 | S. cerevisiae deletion strains, locus YNL248C, strain rpa49, stronger effect = lower value 0.981 | S. cerevisiae deletion strains, locus YNL250W, strain rad50, stronger effect = lower value 0.971 | S. cerevisiae deletion strains, locus YNL271C, strain bni1, stronger effect = lower value 0.995 | S. cerevisiae deletion strains, locus YNL298W, strain CLA4, stronger effect = lower value 0.982 | S. cerevisiae deletion strains, locus YNL307C, strain MCK1, stronger effect = lower value 0.968 | S. cerevisiae deletion strains, locus YNL322C, strain KRE1 (second series), stronger effect = lower value 0.984 | S. cerevisiae deletion strains, locus YNL322C, strain KRE1, stronger effect = lower value 0.987 | S. cerevisiae deletion strains, locus YNR049C, strain mso1, stronger effect = lower value 0.972 | S. cerevisiae deletion strains, locus YNR052C, strain pop2, stronger effect = lower value 0.992 | S. cerevisiae deletion strains, locus YOL006C, strain TOP1, stronger effect = lower value 0.996 | S. cerevisiae deletion strains, locus YOL012C, strain htz1 0.899 | S. cerevisiae deletion strains, locus YOL147C, strain pex11, stronger effect = lower value 0.991 | S. cerevisiae deletion strains, locus YOR001W, strain rrp6, stronger effect = lower value 0.955 | S. cerevisiae deletion strains, locus YOR061W, strain CKA2, stronger effect = lower value 0.97 | S. cerevisiae deletion strains, locus YOR070C, strain gyp1, stronger effect = lower value 0.99 | S. cerevisiae deletion strains, locus YOR080W, strain dia2, stronger effect = lower value 0.963 | S. cerevisiae deletion strains, locus YOR083W, strain WHI5, stronger effect = lower value 0.978 | S. cerevisiae deletion strains, locus YOR106W, strain vam3, stronger effect = lower value 0.933 | S. cerevisiae deletion strains, locus YOR136W, strain idh2, stronger effect = lower value 0.983 | S. cerevisiae deletion strains, locus YOR144C, strain elg1, stronger effect = lower value 0.988 | S. cerevisiae deletion strains, locus YOR184W, strain ser1, stronger effect = lower value 0.967 | S. cerevisiae deletion strains, locus YOR231W, strain MKK1, stronger effect = lower value 0.992 | S. cerevisiae deletion strains, locus YOR265W, strain rbl2, stronger effect = lower value 0.981 | S. cerevisiae deletion strains, locus YOR270C, strain vph1, stronger effect = lower value 0.956 | S. cerevisiae deletion strains, locus YOR290C, strain snf2, stronger effect = lower value 0.98 | S. cerevisiae deletion strains, locus YOR316C, strain cot1, stronger effect = lower value 0.98 | S. cerevisiae deletion strains, locus YPL051W, strain arl3, stronger effect = lower value 0.98 | S. cerevisiae deletion strains, locus YPL055C, strain LGE1, stronger effect = lower value 0.955 | S. cerevisiae deletion strains, locus YPL078C, strain atp4, stronger effect = lower value 0.949 | S. cerevisiae deletion strains, locus YPL106C, strain sse1, stronger effect = lower value 0.967 | S. cerevisiae deletion strains, locus YPL240C, strain hsp82, stronger effect = lower value 0.979 | S. cerevisiae deletion strains, locus YPL241C, strain CIN2, stronger effect = lower value 0.992 | S. cerevisiae deletion strains, locus YPL256C, strain CLN2, stronger effect = lower value 0.991 | S. cerevisiae deletion strains, locus YPR119W, strain clb2, stronger effect = lower value 0.989 | S. cerevisiae deletion strains, locus YPR141C, strain kar3, stronger effect = lower value 0.973 | S. cerevisiae deletion strains, locus YPR163C, strain tif3, stronger effect = lower value 0.989 | S. cerevisiae deletion strains, locus YPR167C, strain met16, stronger effect = lower value 0.991 | S. cerevisiae deletion strains, strain wtn01, stronger effect = lower value 0.991 | S. cerevisiae strains, strain wild type, stronger effect = lower value 0.979
